Test results as given in PubChem BioAssay (NCATS).
Results filed as inconclusive are left out. Entries that show only a call come without a potency. Active and inactive are the calls of the source. Calls follow the shape of the dose curve; as a rule, active = well fitted curve in the direction sought with a large enough effect; inconclusive = small, poorly fitted or top-dose-only effect, or another doubt; inactive = no such curve, though single readings can be large; an effect the other way counts as inactive or inconclusive.

Key:
[1] = qHTS of pediatric cancer cell lines to identify multiple opportunities for drug repurposing: Primary screen for SJ-GBM2 cells (AID 1347091)
Outline: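 Eight- or eleven-point concentration series, 48 h treatment at 37 degrees C in growth media; readout CellTiter-Glo luminescence. Potency and efficacy were taken from the concentration-response curves.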

[2] = qHTS of pediatric cancer cell lines to identify multiple opportunities for drug repurposing: Primary screen for A673 cells (AID 1347092); also: nearly all actives have a fitted effect of over 45% in size
Outline: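 Luminescence from CellTiter-Glo, taken after 15 min at room temperature, served as the proxy for metabolically active cells following 48 h treatment. Both potency and efficacy were taken from curves fitted to the titration data.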

[3] = qHTS of pediatric cancer cell lines to identify multiple opportunities for drug repurposing: Primary screen for SK-N-MC cells (AID 1347093)
Outline: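 Metabolically active cells were quantified by ATP-dependent luminescence (CellTiter-Glo, 15 min at room temperature) following 48 h treatment. Cells had been plated at 500-1,000 per well and settled for 5 h beforehand.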

[4] = qHTS of pediatric cancer cell lines to identify multiple opportunities for drug repurposing: Primary screen for NB-EBc1 cells (AID 1347095)
Outline: (§1)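 ATP-based luminescence (CellTiter-Glo) quantifies viability after a 48-hour exposure. Compounds are dosed across 8 or 11 final concentrations; DMSO and 2.3 µM bortezomib serve as controls.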

[5] = qHTS of pediatric cancer cell lines to identify multiple opportunities for drug repurposing: Primary screen for U-2 OS cells (AID 1347096); also: nearly all actives have a fitted effect of over 50% in size
Outline: (§2)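 Cells (500-1,000/well) in growth media were settled 5 h at 37 degrees C, then given compounds for 48 h. Viability was read as CellTiter-Glo luminescence. Primary runs used MIPE at 11 points (0.78 nM-46 µM) and NPC at 8 points (0.59 nM-46 µM); follow-ups used 11 points.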

[6] = qHTS of pediatric cancer cell lines to identify multiple opportunities for drug repurposing: Primary screen for SK-N-SH cells (AID 1347098); also: nearly all actives have a fitted effect of over 65% in size
Outline: (§3)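 Cells (500-1,000/well) rested 5 h, then received compounds for 48 h; metabolically active cells were measured by CellTiter-Glo luminescence. Final concentrations spanned up to 46 µM (MIPE, 11-point) or 0.59 nM-46 µM (NPC, 8-point) in primary screens, 11-point in follow-ups.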

[7] = qHTS of pediatric cancer cell lines to identify multiple opportunities for drug repurposing: Primary screen for NB1643 cells (AID 1347099); also: nearly all actives have a fitted effect of over 50% in size
Outline: as §1

[8] = qHTS of pediatric cancer cell lines to identify multiple opportunities for drug repurposing: Primary screen for Rh18 cells (AID 1347102); also: nearly all actives have a fitted effect of over 65% in size
Outline: as §2

[9] = qHTS of pediatric cancer cell lines to identify multiple opportunities for drug repurposing: Primary screen for OHS-50 cells (AID 1347103); also: nearly all actives have a fitted effect of over 40% in size
Outline: as §3

[10] = qHTS of pediatric cancer cell lines to identify multiple opportunities for drug repurposing: Primary screen for RD cells (AID 1347104); also: nearly all actives have a fitted effect of over 55% in size
Outline: as §1

[11] = qHTS of pediatric cancer cell lines to identify multiple opportunities for drug repurposing: Primary screen for MG 63 (6-TG R) cells (AID 1347105); also: nearly all actives have a fitted effect of over 50% in size
Outline: as §1

[12] = qHTS of pediatric cancer cell lines to identify multiple opportunities for drug repurposing: Primary screen for control Hh wild type fibroblast cells (AID 1347106); also: nearly all actives have a fitted effect of over 55% in size
Outline: as §2

[13] = qHTS of pediatric cancer cell lines to identify multiple opportunities for drug repurposing: Primary screen for Rh30 cells (AID 1347107); also: nearly all actives have a fitted effect of over 75% in size
Outline: as §2

[14] = qHTS of pediatric cancer cell lines to identify multiple opportunities for drug repurposing: Primary screen for Rh41 cells (AID 1347108); also: nearly all actives have a fitted effect of over 70% in size
Outline: as §1

[15] = qHTS of pediatric cancer cell lines to identify multiple opportunities for drug repurposing: Primary screen for BT-37 cells (AID 1347094)
Outline: as §1

[16] = qHTS of pediatric cancer cell lines to identify multiple opportunities for drug repurposing: Primary screen for Saos-2 cells (AID 1347097); also: nearly all actives have a fitted effect of over 40% in size
Outline: as §1

[17] = qHTS of pediatric cancer cell lines to identify multiple opportunities for drug repurposing: Primary screen for LAN-5 cells (AID 1347100)
Outline: as §2

[18] = qHTS of pediatric cancer cell lines to identify multiple opportunities for drug repurposing: Primary screen for BT-12 cells (AID 1347101); also: nearly all actives have a fitted effect of over 25% in size
Outline: as §3

[19] = qHTS of pediatric cancer cell lines to identify multiple opportunities for drug repurposing: Confirmatory screen for A673 cells (AID 1347110);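 also: cells exposed to compound for 48 h before the viability read; nearly all actives have a fitted effect of over 65% in size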
Outline: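 qHTS titration format: primary MIPE 0.78 nM-46 µM (11 pts), NPC 0.59 nM-46 µM; confirmation 11 pts. 48 h, CTG luminescence.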
Potency is read from the fitted curve at half-maximal effect.

SMILES | Potency [1] | Potency [2] | Potency [3] | Potency [4] | Potency [5] | Potency [6] | Potency [7] | Potency [8] | Potency [9] | Potency [10] | Potency [11] | Potency [12] | Potency [13] | Potency [14] | Potency [15] | Potency [16] | Potency [17] | Potency [18] | Potency [19]
CC(O)(C#Cc1ccc2c(c1)N(c1nc(N)ncc1Cl)CC2)c1nccs1 (centres undefined) | 13.2 µM (active) | 5.9 µM (active) | 2.35 µM (active) | inactive | inactive | 21.5 µM (active) | 16.6 µM (active) | inactive | 24.3 µM (active) | 18.7 µM (active) | 9.35 µM (active) | inactive | inactive | inactive |  |  |  |  | 
CCCNS(=O)(=O)Nc1ncnc(OCCOc2ncc(Br)cn2)c1-c1ccc(Br)cc1 | inactive | inactive |  | inactive | inactive | inactive |  | inactive | inactive | inactive | inactive | inactive | inactive |  | inactive | inactive | inactive |  | 
CCCc1nc(C(C)(C)O)c(C(=O)O)n1Cc1ccc(-c2ccccc2-c2nn[nH]n2)cc1 | inactive | inactive |  | inactive | inactive |  |  | inactive | inactive | inactive | inactive | inactive | inactive | inactive | inactive | inactive | inactive | inactive | 
C[C@@H]1C(=O)O[C@H]2CC34[C@H]5C[C@@H](C(C)(C)C)C36[C@H](OC(=O)[C@@H]6O)O[C@@]4(C(=O)O5)[C@]21O (some centres undefined) | inactive | inactive | inactive | inactive | inactive |  |  |  | inactive | inactive | inactive | inactive | inactive | inactive |  |  | 13.2 µM (active) |  | 
NS(=O)(=O)OC[C@@H]1C[C@@H](n2ccc3c(N[C@H]4CCc5ccccc54)ncnc32)C[C@H]1O | 0.296 µM (active) | 0.148 µM (active) | 0.0935 µM (active) | 0.132 µM (active) |  | inactive | 6.62 µM (active) |  | inactive | 0.833 µM (active) |  | 6.62 µM (active) |  | 1.87 µM (active) |  |  | 0.833 µM (active) |  | 14.7 µM (active)
Cc1ccc(O)c(C(CCN(C(C)C)C(C)C)c2ccccc2)c1 (centres undefined) | inactive | inactive |  | inactive | inactive | inactive | inactive | inactive |  | inactive |  | inactive | inactive | inactive | inactive | inactive | inactive | inactive | 
CCN(CC)CCCCNc1ncc2c(n1)N(C)C(=O)N(c1c(Cl)c(OC)cc(OC)c1Cl)C2 | 14.8 µM (active) | 18.7 µM (active) | 13.2 µM (active) |  | inactive | 6.81 µM (active) | 16.6 µM (active) | 11.8 µM (active) | 19.3 µM (active) | 18.7 µM (active) | inactive |  |  | 18.7 µM (active) |  | inactive | 20.9 µM (active) | 17.2 µM (active) | 
CC(C)N(CC[C@H](c1ccccc1)c1cc(CO)ccc1O)C(C)C | inactive | inactive |  | inactive | inactive |  | inactive | inactive |  | inactive | inactive | inactive | inactive | inactive | inactive | inactive | inactive | inactive | 
CCOC(=O)C=C[C@H](C[C@@H]1CCNC1=O)NC(=O)[C@@H](CC(=O)[C@@H](NC(=O)c1cc(C)on1)C(C)C)Cc1ccc(F)cc1 | inactive | inactive |  | inactive | inactive | inactive | inactive | inactive | inactive | inactive | inactive | inactive | inactive | inactive | inactive |  | inactive | inactive | 
O=C(O)[C@H](CC(=O)N1C[C@@H]2CCCC[C@H]2C1)Cc1ccccc1 | inactive | inactive |  | inactive | inactive |  | inactive | inactive | inactive | inactive |  | inactive | inactive | inactive | inactive |  |  |  | 
Cc1cc(O)c2c(c1)C(=O)c1cccc(O)c1C2=O | inactive | inactive |  | inactive | inactive | inactive | inactive | inactive | inactive | inactive | inactive | inactive | inactive | inactive | inactive |  | inactive | inactive | 
COc1cc(CCc2cc(NC(=O)c3ccc(N4C[C@@H](C)N[C@@H](C)C4)cc3)n[nH]2)cc(OC)c1 | 13.2 µM (active) | 14.8 µM (active) |  | 14.8 µM (active) | 23.5 µM (active) | 6.07 µM (active) |  | 5.9 µM (active) | 5.44 µM (active) |  |  | 33.2 µM (active) | 18.7 µM (active) | 5.9 µM (active) | 27.3 µM (active) | 5.9 µM (active) | 4.18 µM (active) | 27.3 µM (active) | 
